Test results from PubChem BioAssay AID977607 (Broad Institute, 2014).
In all, about 1,500 compounds went through this assay and about 460 (31%) were called active. Not shown: some 1% with an inconclusive outcome. The list is a sample of the results. Potency and affinity values are given separately. A number with no mark means an inactive call.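 How the source made its calls: active means curve reaches 40% activation over neutral controls at an AC40 no higher than the top valid tested concentration; inconclusive means no clear call, values can overlap the other calls; inactive means signal moving opposite to the expected increase, and the rest.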

Assay: GLuc-reported insulin release enhancers, glucose-stimulated beta cells – cell-based, INS-1E, Gaussia luciferase, luminescence, cherry-pick, set 2, dose response (AID 977607);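 further: 0% = median of the plate neutral control wells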
Details: INS-1E GLuc insulin secretion reporter, 2-3 h, stronger effect = higher value; at 35 µM, 100% = signal doubled over neutral wells unless noted

Row | SMILES | max activation
1 | N#Cc1cnn2c(C(F)(F)F)cc(-c3ccccc3)nc12 | -14.3% [at 0.0016 µM, 100% = signal doubled over neutral wells]
2 | Cc1cc(C)c(CSc2nnnn2-c2ccc(C(=O)O)cc2)c(C)c1 | -11.8% [at 1.2 µM, 100% = signal doubled over neutral wells]
3 | O=C(c1cccnc1)N(Cc1ccccc1)c1ccccc1 | 25.1%
4 | CCCNC(=O)C1(C)CCCN(Cc2cccn2C)C1 (stereo not given) | -16.6% [at 3.8 µM, 100% = signal doubled over neutral wells]
5 | CC(=O)Nc1ccc(Cl)c(-c2nc3ncccc3o2)c1 | 24% [at 0.005 µM, 100% = signal doubled over neutral wells]
6 | CC(C)CCN(CC(=O)NCc1ccc(F)cc1)S(=O)(=O)c1ccccc1F | -38.5% [at 11 µM, 100% = signal doubled over neutral wells]
7 | CCOc1nc(NC(=O)NS(=O)(=O)Oc2ccccc2Cl)nc(-c2ccccc2)n1 | -20.8% [at 0.0016 µM, 100% = signal doubled over neutral wells]
8 | CC1Oc2ccccc2N(Cc2cccc(F)c2)C1=O (stereo not given) | -13.7% [at 0.005 µM, 100% = signal doubled over neutral wells]
9 | Cc1ccc(-c2ccc([C@@H]3[C@@H]4CN(Cc5ccccc5F)C[C@H]3N4)cc2)cc1 | 26.7% [at 0.42 µM, 100% = signal doubled over neutral wells]
10 | O=C(NC1CCCC1)C(C1CC1)n1c(-c2ccccn2)nc2ccccc21 (stereo not given) | -23.1% [at 0.135 µM, 100% = signal doubled over neutral wells]
11 | CC(C)C(C(=O)NCc1ccco1)N(CC1CCCO1)C(=O)CNS(=O)(=O)c1ccc(F)cc1 (stereo not given) | -14.9% [at 11 µM, 100% = signal doubled over neutral wells]
12 | CCSc1ncnc2sc3c(c12)CCC3 | 31.4%
13 | COc1ccccc1-c1cnc2c(Nc3cccc(OC(F)(F)C(F)F)c3)nccn12 | -17.8% [at 11 µM, 100% = signal doubled over neutral wells]
14 | Cc1cccc(CN2C(=O)CSc3ccc(C(=O)NC4CC4)cc32)c1 | 41% [at 0.135 µM, 100% = signal doubled over neutral wells]
15 | Cc1cc(NCc2ccccn2)nc2ccccc12 | -14.9% [at 0.005 µM, 100% = signal doubled over neutral wells]
16 | CCOc1ccc(CCNC(=O)c2cc(C)on2)cc1OCC | -13.4% [at 0.135 µM, 100% = signal doubled over neutral wells]
17 | O=C(CN1C(=O)NC(Cc2c[nH]c3ccccc23)C1=O)NCCc1ccccc1 (stereo not given) | 21% [at 11 µM, 100% = signal doubled over neutral wells]
18 | COc1ccc(CCn2nnc(-c3ccc(NC(C)=O)c(Cl)c3)n2)cc1 | -24.6% [at 11 µM, 100% = signal doubled over neutral wells]

Row | SMILES | max activation
19 | COc1ccc(C2CC(=O)C(c3ccc(C)cc3)=CN2Cc2ccccc2)cc1 (stereo not given) | -26.2%
20 | O=c1c2sccc2n(Cc2cccc(F)c2)c(=O)n1-c1ccc(F)cc1 | -14.5% [at 0.005 µM, 100% = signal doubled over neutral wells]
21 | COc1ccc2nc(CCN(C)C(=O)C3CCC(=O)N(Cc4cccc(F)c4)C3)[nH]c2c1 (stereo not given) | -20.4%
22 | COc1cccc(-c2ccc3c(c2)N(Cc2cccc(F)c2)C(=O)C(C)S3)c1 (stereo not given) | -26.7% [at 11 µM, 100% = signal doubled over neutral wells]
23 | CN(C(=O)c1ccc(C#N)cc1)c1nnc(-c2cnccn2)s1 | -16.1% [at 0.42 µM, 100% = signal doubled over neutral wells]
24 | Cc1cc(C)n(CC(=O)n2c3ccccc3c3ccccc32)n1 | 20.6%
25 | CN[C@H]1C[C@@H](c2ccccc2)N(C(C)=O)C[C@H]1CO | -14% [at 0.135 µM, 100% = signal doubled over neutral wells]
26 | COC(=O)c1ccc(C)c(-n2c(=O)n(Cc3ccccc3)c(=O)c3[nH]cnc32)c1 | -20.8% [at 0.005 µM, 100% = signal doubled over neutral wells]
27 | CC1CN(Cc2ccccc2)C(=S)NC1=O (stereo not given) | -25.1% [at 3.8 µM, 100% = signal doubled over neutral wells]
28 | Cc1c(C=O)c2ccccn2c1C(=O)c1ccc(F)cc1 | -14.1% [at 0.0016 µM, 100% = signal doubled over neutral wells]
29 | Cc1ccc(C(=O)c2sc3nc4c(cc3c2N)CCC4)cc1 | -20.2% [at 3.8 µM, 100% = signal doubled over neutral wells]
30 | O=C(N/N=C/c1ccncc1)c1cc(-c2ccc(Br)s2)[nH]n1 | 46.1%
31 | Fc1cccc(-c2nnn3c2nc(Cl)c2ccccc23)c1 | -32% [at 11 µM, 100% = signal doubled over neutral wells]
32 | CCc1cc2c(COC(=O)c3cccc(NS(C)(=O)=O)c3)cc(=O)oc2cc1O | -16.1%
33 | O=C1CCc2cc(S(=O)(=O)N3CCN(c4ccc(F)cc4)CC3)cc3c2N1CC3 | -14.5% [at 0.0016 µM, 100% = signal doubled over neutral wells]
34 | CC(C)(C(=O)N1CCC1(C)C(=O)NS(=O)(=O)c1cccc(Cl)c1)c1ccccc1 (stereo not given) | -17.3% [at 0.135 µM, 100% = signal doubled over neutral wells]
35 | CCOc1ccccc1CNS(=O)(=O)c1cnc[nH]1 | -8.34% [at 0.005 µM, 100% = signal doubled over neutral wells]
